Inconclusive results are not listed. A call without a number means that no potency is given here. Activity calls are given as the source filed them. The call rests on the fitted dose curve; in most records, active means well fitted activation curve with a large enough effect in the repeat runs; inconclusive means weak or mixed curves; inactive means flat fitted curve, though single readings scatter.
Experiment: A CellTox Green Cytotoxicity Assay to monitor cytotoxicity in HepG2 cells - 32 hour (AID 1224883); further: nearly all actives have a fitted effect of over 50% in size
Conditions: CellTox Green fluorescence; series mostly up to 76.8 µM
Source text: National Center for Advancing Translational Sciences [NCATS]
NIH Chemical Genomics Center [NCGC]
U.S. Environmental Protection Agency [EPA]
National Institutes of Environmental Health Sciences [NIEHS]
National Toxicology Program [NTP]
Cell-based models are critical for drug discovery. Determining the natural cytotoxic effects resulting from test compounds is an essential research activity. A CellTox Green Cytotoxicity Assay to monitor cytotoxicity in real time of continues cell culture during 40 hours of the compound treatment was used to screen Tox21 10K library compounds in HepG2 cells. CellTox Green Cytotoxicity Assay is a nonlytic, homogeneous, biofluorescent method to measure cytotoxicity in cell culture after experimental manipulation. The assay system uses a proprietary asymmetric cyanine dye that is excluded from viable cells but preferentially stains the dead cell's DNA. […] Viable cells produce no appreciable increases in fluorescence. Therefore, the fluorescence signal produced by the binding interaction with dead cell DNA is proportional to cytotoxicity.
The mixture of HepG2 cell suspension and reagents were dispensed at 600cells/6 ul/well in 1536-well tissue culture treated black solid bottom plates using a Multidrop dispenser. After the assay plates were incubated at a 37 C/5% CO2 incubator for 5 hours, 23 nL of compounds dissolved in DMSO, positive and negative controls was transferred to the assay plate by a pintool work station. The plates were incubated at 37 C for 40 hours. The fluorescence intensity were measured at 0h, 8h, 16h, 24h, 32h and 40h time points using ViewLux plate reader during compound treatment.
In the case of `CCCCC(CC)COC(=O)c1c(Br)c(Br)c(Br)c(Br)c1C(=O)OCC(CC)CCCC` (stereo not given), the Potency is reported as “inactive”.
In the case of `CN(C)C(=O)Nc1cccc(OC(=O)NC(C)(C)C)c1`, the Potency is reported as “inactive”.
For `NP(N)(=O)NC(=O)c1ccc(F)cc1`, the Potency was “inactive”.
For `CCNC(=O)NC(=O)/C(C#N)=N/OC`, the Potency was “inactive”.
With `O=C=NC1CCCCC1` the Potency was “inactive”.
In the case of `Cc1nnc(-c2ccccc2)c(=O)n1N`, the Potency is reported as “inactive”.
For `CCCC(C)(COC(N)=O)COC(=O)NC(C)C` (stereo not given), the Potency was “inactive”.
In the case of `CCCCCCCCCCCCCCCl`, the Potency is reported as “inactive”.
For `O=C(O)c1cc(Cl)ccc1Cl`, the Potency was “inactive”.
For `O=C(O)c1ccc(=O)[nH]c1`, the Potency was “inactive”.
For `O=C(O)C(Cl)(Cl)Br`, the Potency was “inactive”.
For `Oc1cccc(Cl)c1`, the Potency was “inactive”.
For `Nc1cc(Cl)cc(C(=O)O)c1Cl`, the Potency was “inactive”.
For `CCCSP(=S)(OCC)Oc1ccc(SC)cc1` (stereo not given), the Potency was “inactive”.
With `CCCCCCCCP(=O)(O)O` the Potency was “inactive”.
With `CCCCCl` the Potency was “inactive”.
For `C[N+](C)(C)CC1CO1` (stereo not given), the Potency was “inactive”.
With `CCOc1cccc(C2(N3CCN(c4ccccc4)CC3)CCC(C)CC2)c1` (stereo not given) the Potency was “inactive”.
In the case of `CNC(=O)Oc1cccc(N=CN(C)C)c1`, the Potency is reported as “inactive”.
For `CCCCCBr`, the Potency was “inactive”.
With `CN1C[C@H](C(=O)N[C@]2(C)O[C@@]3(O)[C@@H]4CCCN4C(=O)[C@H](Cc4ccccc4)N3C2=O)C=C2c3cccc4[nH]cc(c34)C[C@H]21` the Potency was “inactive”.
For `C=C(Cl)Cl`, the Potency was “inactive”.
With `COC1CC(=C(c2cccs2)c2cccs2)C[N+](C)(C)C1` (stereo not given) the Potency was “inactive”.
In the case of `CN1CC[C@]23c4c5ccc(O)c4O[C@H]2[C@@H](O)C=C[C@H]3[C@H]1C5`, the Potency is reported as “inactive”.
In the case of `CCCC[N+]1(C)[C@@H]2CC(OC(=O)[C@H](CO)c3ccccc3)C[C@H]1[C@@H]1O[C@@H]12` (stereo not given in full), the Potency is reported as “inactive”.
In the case of `CCCCC#N`, the Potency is reported as “inactive”.
For `CCCC[P+](CC)(CCCC)CCCC` (tested in a mixture with another compound), the Potency was “inactive”.
In the case of `NC(=O)CF`, the Potency is reported as “inactive”.
With `CCCBr` the Potency was “inactive”.
In the case of `CC(C)C1(C)N=C(c2ncccc2C(=O)O)NC1=O` (stereo not given), the Potency is reported as “inactive”.
In the case of `CCC(C)(C)c1ccc(O)c(C(C)(C)CC)c1`, the Potency is reported as 30.6 µM (active).
For `c1ccc2c(c1)sc1ccccc12`, the Potency was “inactive”.
In the case of `CC(C)(C)NCC(O)c1ccccc1Cl` (stereo not given), the Potency is reported as “inactive”.
For `CCSCc1ccccc1OC(=O)NC`, the Potency was “inactive”.
In the case of `CCOP(=S)(OCC)SCSc1cc(Cl)ccc1Cl`, the Potency is reported as “inactive”.
For `Nc1ccc2c(c1)Cc1ccccc1-2`, the Potency was “inactive”.
In the case of `O=S(=O)(c1ccccc1)c1ccccc1`, the Potency is reported as “inactive”.
For `CCOP(=O)(O)C(N)=O`, the Potency was “inactive”.
In the case of `OC[P+](CO)(CO)CO`, the Potency is reported as “inactive”.
In the case of `O=C(O)C(F)(F)C(F)(F)C(F)(F)C(F)(F)C(F)(F)C(F)(F)C(F)(F)C(F)(F)F`, the Potency is reported as “inactive”.

From PubChem BioAssay (Tox21)
Potency means the concentration at half of the fitted maximal effect.
